Measured values: PubChem BioAssay AID1159580 (chemical genetic matrix, 2015)
About 2,000 (36%) of roughly 5,500 compounds were called active. About 18% were inconclusive and are not listed. Rule as the data show it: active = normalized growth mostly below about 0.91 (no sharp cut-off); inconclusive = no clear call, values can overlap the other calls; inactive = mostly above about 0.92. The list shows a part of the results.

Experiment: chemical genetic growth profiling, strain panel (AID 1159580);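 also: tested at 20 µM; growth read once vehicle control cultures reached saturation at 30 °C; 1 = growth at the plate median or of vehicle wells; lower values mean less growth of the strain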
Conditions: S. cerevisiae deletion strains, growth OD

Measured: normalized growth

Clc1ccc(C(c2ccc(Cl)cc2)C(Cl)(Cl)Cl)cc1
inactive: locus YAL013W, strain DEP1, stronger effect = lower value 1 | locus YAL021C, strain ccr4, stronger effect = lower value 1.01 | locus YAL026C, strain drs2, stronger effect = lower value 1.01 | locus YAL030W, strain snc1, stronger effect = lower value 1 | locus YBL061C, strain skt5, stronger effect = lower value 1.01 | locus YBR009C, strain hhf1, stronger effect = lower value 0.998 | locus YBR021W, strain FUR4, stronger effect = lower value 0.999 | locus YBR023C, strain chs3, stronger effect = lower value 1.01 | locus YBR171W, strain sec66, stronger effect = lower value 1.01 | locus YBR229C, strain ROT2, stronger effect = lower value 1.02 | locus YBR231C, strain swc5, stronger effect = lower value 1.01 | locus YBR279W, strain paf1, stronger effect = lower value 1.01 | locus YCL011C, strain gbp2, stronger effect = lower value 1.01 | locus YCL016C, strain dcc1, stronger effect = lower value 1.01 | locus YCL029C, strain bik1, stronger effect = lower value 1.01 | locus YCL061C, strain MRC1, stronger effect = lower value 1.01 | locus YCL069W, strain vba3, stronger effect = lower value 0.999 | locus YCR088W, strain abp1, stronger effect = lower value 1.01 | locus YDL005C, strain med2, stronger effect = lower value 1 | locus YDL035C, strain GPR1, stronger effect = lower value 0.983 | locus YDL040C, strain nat1, stronger effect = lower value 1.01 | locus YDL074C, strain BRE1, stronger effect = lower value 1.02 | locus YDL101C, strain DUN1, stronger effect = lower value 1.02 | locus YDL134C, strain PPH21, stronger effect = lower value 1.02 | locus YDL185W, strain tfp1, stronger effect = lower value 0.999 | locus YDL192W, strain arf1, stronger effect = lower value 1 | locus YDR001C, strain nth1, stronger effect = lower value 1.01 | locus YDR069C, strain doa4, stronger effect = lower value 0.992 | locus YDR101C, strain arx1, stronger effect = lower value 0.993 | locus YDR137W, strain rgp1, stronger effect = lower value 1.01 | locus YDR150W, strain NUM1, stronger effect = lower value 1.03 | locus YDR159W, strain sac3, stronger effect = lower value 1.01 | locus YDR162C, strain NBP2, stronger effect = lower value 1.01 | locus YDR195W, strain ref2 1.04 | locus YDR297W, strain sur2, stronger effect = lower value 1.01 | locus YDR318W, strain mcm21, stronger effect = lower value 0.999 | locus YDR334W, strain swr1, stronger effect = lower value 1.02 | locus YDR335W, strain msn5, stronger effect = lower value 1.01 | locus YDR388W, stronger effect = lower value 0.993 | locus YDR392W, strain spt3, stronger effect = lower value 0.977 | locus YDR502C, strain sam2, stronger effect = lower value 0.999 | locus YEL003W, strain gim4, stronger effect = lower value 1.01 | locus YEL037C, strain rad23, stronger effect = lower value 1.01 | locus YEL061C, strain CIN8 (second series), stronger effect = lower value 1.01 | locus YEL061C, strain CIN8, stronger effect = lower value 1.02 | locus YER015W, strain faa2, stronger effect = lower value 1.01 | locus YER016W, strain bim1, stronger effect = lower value 1 | locus YER110C, stronger effect = lower value 0.997 | locus YER111C, strain swi4, stronger effect = lower value 1.01 | locus YER155C, strain BEM2 (second series), stronger effect = lower value 1 | locus YER155C, strain BEM2, stronger effect = lower value 1.02 | locus YER167W, strain BCK2, stronger effect = lower value 1.01 | locus YFR010W, strain ubp6, stronger effect = lower value 1.01 | locus YGL078C, strain dbp3, stronger effect = lower value 1 | locus YGL086W, strain mad1, stronger effect = lower value 1.01 | locus YGL167C, strain pmr1, stronger effect = lower value 1.01 | locus YGL173C, strain kem1, stronger effect = lower value 0.995 | locus YGL227W, strain vid30, stronger effect = lower value 1.01 | locus YGL240W, strain doc1, stronger effect = lower value 0.997 | locus YGL248W, strain PDE1, stronger effect = lower value 1.02 | locus YGL253W, strain hxk2, stronger effect = lower value 1 | locus YGR078C, strain PAC10, stronger effect = lower value 1.01 | locus YGR135W, strain pre9, stronger effect = lower value 1 | locus YGR229C, strain SMI1, stronger effect = lower value 0.997 | locus YGR252W, strain gcn5, stronger effect = lower value 0.916 | locus YHR013C, strain ard1, stronger effect = lower value 1.03 | locus YHR027C, strain rpn1, stronger effect = lower value 1 | locus YHR030C, strain SLT2, stronger effect = lower value 1.03 | locus YHR079C, strain IRE1 (second series), stronger effect = lower value 0.999 | locus YHR094C, strain hxt1, stronger effect = lower value 1 | locus YHR129C, strain ARP1, stronger effect = lower value 1.03 | locus YHR142W, strain chs7, stronger effect = lower value 1.01 | locus YHR200W, strain rpn10, stronger effect = lower value 0.991 | locus YIL066C, strain RNR3, stronger effect = lower value 1.01 | locus YIL073C, strain SPO22, stronger effect = lower value 0.972 | locus YIL125W, strain kgd1, stronger effect = lower value 1 | locus YIR030C, strain dcg1, stronger effect = lower value 0.993 | locus YJL092W, strain hpr5, stronger effect = lower value 1 | locus YJL095W, strain BCK1 (second series), stronger effect = lower value 1.01 | locus YJL095W, strain BCK1, stronger effect = lower value 1.02 | locus YJL115W, strain asf1, stronger effect = lower value 1.02 | locus YJL129C, strain trk1, stronger effect = lower value 0.993 | locus YJL134W, strain LCB3, stronger effect = lower value 1.02 | locus YJL154C, strain vps35, stronger effect = lower value 1.02 | locus YJL164C, strain tpk1, stronger effect = lower value 1.01 | locus YJL166W, strain qcr8, stronger effect = lower value 1 | locus YJL168C, strain set2, stronger effect = lower value 1.01 | locus YJL187C, strain SWE1 (second series), stronger effect = lower value 1.02 | locus YJL187C, strain SWE1, stronger effect = lower value 1.01
